Screening results as filed in PubChem.
This is a sample that favours compounds with a hit; in the whole collection about 3.5% have one here.
Pf apPOL block = Pf-apPOL inhibitors, biochemical, fluorescence. Plasmodium falciparum apicoplast DNA polymerase (apPOL). Recombinant Pf-apPOL, molecular beacon fluorescence, 1.5 h. inhibition, % at 10 µM. 210,000 compounds, 0.25% hits. AID 1794808, 2022
mHTT CaM bind = mutant huntingtin-calmodulin interaction inhibitors – biochemical, AlphaScreen, primary screen; AlphaScreen His-mHTT/GST-CaM binding, luminescence; inhibition, % at 15 µM; 190,000 compounds, 3.6% hits; AID 1671202, 2021;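 also: 0% = both proteins with DMSO and 100% = one protein alone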
* hit, by the source's call; i = inactive; x = not tested or not shown; ! = not active in a repeat. Rule as the data show it: active = inhibition above about 50%; inactive = the rest.

SMILES	Pf apPOL block	mHTT CaM bind
NC(=O)c1ccc(NC(=O)CN(C2CCCCC2)S(=O)(=O)c2ccc(F)cc2)cc1	-4	14
O=C(C1CCN(Cc2ccccc2O)CC1)N(CCc1ccccc1)Cc1ccccc1	2	17
COc1ccc(-c2nnc(N3CCC(C(=O)NCc4cccc(F)c4)CC3)o2)cc1	-3	32
Cc1cc(C)cc(-n2nc3c(c2NC(=O)c2ccco2)CSC3)c1	-10	65*
CSc1ccc(C(Nc2ccccn2)c2ccc3cccnc3c2O)cc1 (centres undefined)	2	99*
CC(C)N1CCN(C(=O)c2cc3cn(C4CCCC4)cc3s2)CC1	4	17
Cc1nn(Cc2ccc(Cl)c(Cl)c2)c(C)c1NC(=O)c1cc(-c2ccco2)on1	2	57*
O=C(CN1CCC2(CC1)N=C(c1ccccc1)C(=O)N2)Nc1ccccc1Cl	-2	1
Clc1ccc(CN2CCc3nc(N4CCN(c5ncccn5)CC4)ncc3C2)cc1	-2	100*
CC1(C(=O)NC2CCCCCCC2)CCC(=O)N1Cc1ccccc1 (centres undefined)	4	-6
Cc1ccc(C(C)C)c(OCCn2ncc3ccccc3c2=O)c1	-1	10
OC(COCC(c1ccccc1)c1ccccc1)Cn1cnc2ccccc21 (centres undefined)	-4	56*
CCn1cc2c3c(cccc31)CN(C(=O)NCc1ccc(OC)cc1)CC2	-4	23
Cc1ccc(-c2nc(C(=O)NC3CCN(Cc4ccccc4)CC3)cs2)n1C	-3	75*
O=C1CC(c2ccccc2)CC2=C1C(c1ccc(Br)cc1)Nc1ccccc1N2 (centres undefined)	0	79*
COc1ccc(/C=c2\sc3nc(-c4ccc(Br)cc4)nn3c2=O)c(OC)c1	0	-1
O=C(c1ccc2c(c1)CC(=O)N2Cc1ccccc1)N1CCN(c2ccccn2)CC1	-1	54*
CCOCN(C(=O)CSc1nc2ccccc2[nH]1)c1c(C)cccc1CC	-3	15
CCCNC(=O)c1cccc(CN2C(=O)C3CCCN3C(=O)c3ccccc32)c1 (centres undefined)	-4	-3
CCCCN1C(=O)C(C)(C(=O)NCc2cccs2)Oc2cccnc21 (centres undefined)	-3	-2
COc1ccc(CN2CCc3nc(N4CCC(C)CC4)ncc3C2)cc1	-2	4
O=C(CSc1nnc(-c2ccccc2)c(-c2ccccc2)n1)N1CCCCC1	-3	13
CCC1(c2cccc(OC)c2)CCCCN(C)C1=O (centres undefined)	5	x
CCC(Sc1nnc2c3ccccc3n(CC)c2n1)C(=O)Nc1cccc(C(C)=O)c1 (centres undefined)	37	23
CC(=O)Nc1ccc(NC(=O)c2c(F)c(F)c(F)c(F)c2F)cc1	-3	-5
SMILES	Pf apPOL block	mHTT CaM bind
Cc1ccccc1C1CC(c2ccc(Br)cc2)Nc2nc(N)nn21 (centres undefined)	0	71*
Cc1ccc(C2=N/C(=C\c3cc(Br)ccc3F)C(=O)O2)cc1[N+](=O)[O-]	0	0
CCN(CC)C(=O)CNC(=O)c1nn(-c2ccc(OC)c(Cl)c2)c(=O)c2ccccc12	-3	56*
Cc1ccc(C)c(NC(=O)CN2CCC3(CC2)N=C(c2ccccc2)C(=O)N3)c1	-3	7
CC(C)(C)c1cc(C2=C(N3CCOCC3)C(=O)c3ccccc3C2=O)cc(C(C)(C)C)c1O	-2	86*
CCOc1ccc(N2CC(c3nnc(NC(=O)CC4CCCCC4)o3)CC2=O)cc1 (centres undefined)	-9	3
O=C(Nc1ccc2nc(-c3ccco3)c(-c3ccco3)nc2c1)N1CCSCC1	2	84*
O=C(NCC1CCCO1)c1ccc(CNS(=O)(=O)c2cccc(C(F)(F)F)c2)cc1 (centres undefined)	-6	-10
O=C(/C=C/c1ccccc1)O/N=C1\CCCc2oc3c(c21)CCCC3	-5	i
COc1ccc(C(=O)Nc2nc3ccc(C)cc3s2)cc1OC	2	51*!
Cc1cccc(S(=O)(=O)N2CCCC(C)(C(=O)NCc3ccccc3)C2)c1 (centres undefined)	-4	-1
Nc1ccc(Oc2ccc(N)c(N)c2)cc1	-10	88*
COc1ccc(N=c2scc(-c3ccc(OC)cc3)n2CCN2CCOCC2)cc1	3	36
Cc1nc2cc(N=Cc3ccc(Br)cc3)ccc2n1C	53*	5
NC(=O)COc1ccc(/C=C2\N=C(c3ccccc3Cl)OC2=O)cc1	1	17
CN1C(=O)/C(=N\OC(=O)c2ccccc2Br)c2ccccc21	2	i
COc1cc(OC)c2c(-c3ccccc3)cc(=O)oc2c1C(CCN1CCCC1)c1ccc2c(c1)OCO2 (centres undefined)	-18	100*
Cc1ccc(NC(=O)CCC2CCCC2)cc1[N+](=O)[O-]	2	-4
CCCNc1cc(N2CCCC(CCC(=O)NCc3cccc(F)c3)C2)ncn1 (centres undefined)	-4	-4
COc1cc(OC)c(NC(=O)C(C)C)cc1Cl	0	-5
O=C(O)CN1C(=O)C(=Cc2ccccc2O)SC1=S	0	17
COc1cc(C=O)cc(Cl)c1OCc1cccc(F)c1	-14	-74
COc1ccc(Br)cc1CNC(=O)C1CCN(c2nc3ccccc3o2)CC1	-13	8
Cc1ccccc1NCN1C(=O)S/C(=C\c2ccc(F)cc2)C1=O	-5	28
COc1cccc(C(=O)N=c2sc(C)cn2CC(=O)N2CCCC2)c1	87*	1
SMILES	Pf apPOL block	mHTT CaM bind
CCOC(=O)N1CCN(C(=O)Cn2c(-c3ccccn3)nc3ccccc32)CC1	-6	-16
COc1cc(C2=NC(=CC=Cc3ccccc3)C(=O)O2)cc(OC)c1OC	-10	x
O=C(NCc1cccc(F)c1)c1c(O)c2cccc3c2n(c1=O)CC3	0	11
O=C(O)CCNCc1ccccc1	-2	-2
O=C(CN1CCC2(CC1)N=C(c1ccccc1)C(=O)N2)Nc1cccc(C(F)(F)F)c1	-6	96*
CC1(C)CC(=O)C2=C(C1)NC1=C(C(=O)c3ccccc31)C2c1cccs1 (centres undefined)	0	47
CCCC(=O)NC(/C=C/c1ccccc1)c1cc([N+](=O)[O-])c2cccnc2c1O (centres undefined)	6	12
Cc1ccc2[nH]c(=O)c(-c3nc(-c4ccc(F)c(Br)c4)no3)c(O)c2c1	-4	-5
O=[N+]([O-])c1cnc(Nc2ccc(Cl)cc2)c([N+](=O)[O-])c1	-3	22
Cc1cc(C(F)F)nc2sc(-c3nnc(-c4ccccc4Br)o3)c(N)c12	-5	-3
O=C(Cc1ccccc1)NC(N1CCCC1)C(Cl)(Cl)Cl (centres undefined)	3	-4
O=[N+]([O-])c1ccc(CN2CCC(Cc3ccccc3)CC2)o1	-9	-27
O=C(N/C(=C\c1cccc([N+](=O)[O-])c1)c1nc2ccccc2[nH]1)c1cccs1	-6	12
NNC(=O)c1c(NC(=O)c2ccccc2)sc2c1CCC2	-9	64*
Cc1ccccc1-c1nc2s/c(=C\c3ccccc3)c(=O)n2n1	0	-1
CCc1nnc(NC(=O)c2cc(OC)c(OC)c(OC)c2)s1	1	1
